Source: PubChem BioAssay
Shown are actives, neighbours in structure and some others; about 1.2% of the full set was active somewhere.
RPL19A-GFP yeast = alters RPL19A-GFP fluorescence in TOR pathway yeast screen. S. cerevisiae RPL19A-GFP strain, flow cytometry, 3 h; stronger effect = lower value. percent response vs DMSO, % at 10 µM. hit rate 0.3% among 330,000;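 active means percent response vs DMSO below 50%; inconclusive means fewer than 70 events counted for the yeast strain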;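 further: median channel GFP fluorescence of the barcoded RPL19A-GFP strain; ratio of sample median GFP to plate DMSO average so 100% = DMSO; lower means less RPL19A-GFP as with rapamycin TOR inhibition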
LAP4-GFP MLPCN = modulators of TOR pathway LAP4-GFP in S. cerevisiae; S. cerevisiae LAP4-GFP multiplex, flow cytometry GFP, 3 h; median GFP as percent of DMSO wells; GFP response vs DMSO, % at 10 µM; hit rate 0.34% among 320,000;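 active means GFP response vs DMSO above a set limit, about the screen mean plus 3 SD, cut at about 150% in these data; inconclusive means under 70 cell events counted for the yeast strain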
CIT2-GFP yeast = alters CIT2-GFP fluorescence in TOR pathway yeast screen; AID 2029; hit rate 0.065% among 320,000; GFP response vs DMSO, % at 10 µM; S. cerevisiae CIT2-GFP strain, flow cytometry, 3 h; 100 means same as DMSO wells;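 active means GFP response relative to DMSO above a set limit, near the screen mean plus 3 SD, cut at about 150% in these data; inconclusive means Fewer than 70 cells measured for a yeast strain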;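 further: ratio of well median GFP fluorescence to mean of DMSO wells on the plate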
AGP1-GFP MLPCN = modulators of TOR pathway AGP1-GFP in S. cerevisiae | hit rate 0.02% among 320,000 | S. cerevisiae AGP1-GFP multiplex flow cytometry, 3 h; GFP as percent of DMSO wells | GFP response vs DMSO, % at 10 µM;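 active means GFP response relative to DMSO above a set limit, near screen average plus 3 SD, cut at about 150% in these data; inconclusive means fewer than 70 cells counted for the yeast strain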;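 further: median GFP channel fluorescence of the gated AGP1 strain per well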
DSG3 Ab inh = inhibitors of pemphigus antibody binding to human desmoglein-3; DSG3-coupled beads, scFv-anti-DSG3-GFP binding, flow cytometry; stronger effect = lower value; P32926; hit rate 0.48% among 310,000; binding (percent of control), % at 10 µM;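 active means binding more than 3 SD below its plate's average and above zero; inconclusive means below that plate limit but binding exactly zero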
Target sequence (P32926 whole entry, looked up): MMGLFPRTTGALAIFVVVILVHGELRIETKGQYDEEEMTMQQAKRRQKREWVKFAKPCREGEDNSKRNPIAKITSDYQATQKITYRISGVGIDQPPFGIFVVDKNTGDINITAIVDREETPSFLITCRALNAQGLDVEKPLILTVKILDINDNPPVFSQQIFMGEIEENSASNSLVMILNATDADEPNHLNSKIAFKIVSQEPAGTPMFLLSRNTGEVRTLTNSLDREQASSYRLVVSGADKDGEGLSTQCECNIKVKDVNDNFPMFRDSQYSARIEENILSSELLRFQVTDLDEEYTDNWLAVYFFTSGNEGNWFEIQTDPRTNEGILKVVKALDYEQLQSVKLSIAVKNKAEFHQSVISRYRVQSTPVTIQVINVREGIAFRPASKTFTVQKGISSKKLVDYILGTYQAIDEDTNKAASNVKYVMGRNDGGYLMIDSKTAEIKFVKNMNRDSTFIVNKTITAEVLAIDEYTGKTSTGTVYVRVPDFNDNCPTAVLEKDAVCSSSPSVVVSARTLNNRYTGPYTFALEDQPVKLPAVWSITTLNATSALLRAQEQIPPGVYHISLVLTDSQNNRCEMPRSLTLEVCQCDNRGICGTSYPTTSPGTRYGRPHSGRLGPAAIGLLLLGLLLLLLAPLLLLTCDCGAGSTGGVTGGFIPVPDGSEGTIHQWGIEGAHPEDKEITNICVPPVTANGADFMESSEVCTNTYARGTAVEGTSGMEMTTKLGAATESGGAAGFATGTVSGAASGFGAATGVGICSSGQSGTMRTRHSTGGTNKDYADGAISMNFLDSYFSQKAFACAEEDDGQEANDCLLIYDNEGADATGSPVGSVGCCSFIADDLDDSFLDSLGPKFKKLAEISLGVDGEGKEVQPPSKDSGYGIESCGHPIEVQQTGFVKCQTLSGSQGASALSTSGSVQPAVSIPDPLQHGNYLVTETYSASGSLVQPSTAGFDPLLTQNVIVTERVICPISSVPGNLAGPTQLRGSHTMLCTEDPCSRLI
MEP2-GFP yeast = yeast TOR pathway MEP2-GFP modulation. S. cerevisiae MEP2-GFP strain, flow cytometry GFP, 3 h; 100% = DMSO control level. GFP response vs DMSO, % at 10 µM. hit rate 0.51% among 330,000. AID 2016;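 active means GFP response versus DMSO above a set limit, roughly screen mean plus 3 SD, cut at about 180% in these data; inconclusive means fewer than 70 cells counted for a yeast strain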;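 further: median GFP fluorescence of the barcode-gated MEP2-GFP cells per well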
Starred values were filed as active, the others as inactive; u = inconclusive; x = no result given; [ ] = dose if it differs, or a comment.

SMILES | RPL19A-GFP yeast | LAP4-GFP MLPCN | CIT2-GFP yeast | AGP1-GFP MLPCN | DSG3 Ab inh | MEP2-GFP yeast
COc1cccc(C(=O)Nc2ccc(NC(=O)c3cc4ccccc4o3)c(OC)c2)c1 | 103 | 95 | 101 | 98 | 116 | 107
CC(C)c1ccc(NC2CCCN(C(=O)CC3CCCC3)C2)cc1 (configuration not stated) | 98 | 96 | 89 | 85 | 107 | 99
COc1cccc(NC(=O)Cc2ccccc2)c1 | 98 | 108 | 87 | 78 | 108 | 86
O=C(CSc1ccc(Cl)cc1)Nc1cccc(-c2nc3ccccc3[nH]2)c1 | 101 | 113 | 104 | 98 | 66* | 188*
CC1(C)CC(=O)C(N=Nc2cccc(S(=O)(=O)N3CCOCC3)c2)=C(O)C1 | 101 | 101 | 102 | 106 | 101 | 101
COc1ccc(-c2csc(NC(C)c3nc4cc(Cl)c(Cl)cc4n3CCOCCO)n2)cc1 (configuration not stated) | 98 | 84 | 98 | 97 | 104 | 96
CCOC(=O)c1c(O)c2ccccc2n(CC)c1=O | 74 | 142 | 84 | 81 | 99 | 106
O=C(c1ccccn1)N(Cc1ccco1)C1(C(=O)NC2CCCCC2)CCCCC1 | 104 | 97 | 111 | 109 | x | 99
CCOC(=O)c1[nH]c2ccccc2c1CCCN1C(=O)c2ccccc2C1=O | 95 | 100 | 90 | 99 | x | 105
c1ccc(-c2ccccc2OCCCN2CCCC2)cc1 | 98 | 85 | 94 | 91 | 72* | 78
COc1ccccc1NS(=O)(=O)c1cccc(NC(=O)c2cc3ccccc3oc2=O)c1 | 99 | 100 | 100 | 91 | 78* | 90
COc1cc(/C=N/N2CCN(c3ccccc3OC)CC2)ccc1OC(C)=O | 103 | 84 | 108 | 93 | 97 | 102
O=C(COn1nnc2ccc(Cl)cc21)NC12CC3CC(CC(C3)C1)C2 | 100 | 107 | 104 | 108 | 86* | 105
CN1CCN(c2ccccc2NC(=O)c2ccc(-c3ccccc3[N+](=O)[O-])o2)CC1 | 116 | 115 | 107 | 118 | 102 | 111
O=C(NCCC1=CCCCC1)C(=O)NCc1ccncc1 | 96 | 95 | 98 | 102 | 52* | 100
Cc1cnc(NC(=O)CSc2nnc(COc3c(C)cccc3C)o2)s1 | 98 | 100 | 98 | 98 | 82* | 102
N#Cc1c(N)n(-c2ccccc2N)c2nc3ccccc3nc12 | 96 | 112 | 95 | 109 | 112 | 103
O=C(CN1CCN(C(=O)CCC(=O)N2CCC(c3ccccc3)=N2)CC1)Nc1ccc(F)cc1 | x | x | x | x | 95 | x
COc1ccc(Nc2nc(-c3sc(N)nc3C)cs2)cc1 | 40*[may fluoresce violet] | u | u | u | x | 213*[may fluoresce violet]
Cc1ccc(S(=O)(=O)NCCC(=O)NNC(=O)COc2ccccc2Cl)cc1C | 93 | 98 | 81 | 95 | 110 | 97
COc1ccc(OC)c(S(=O)(=O)N2CCN(c3ccccc3)CC2)c1 | 98 | 101 | 103 | 100 | 112 | 102
CCC(CC)C(=O)Nc1cccc(S(=O)(=O)c2cccc(NC(=O)C(CC)CC)c2)c1 | 97 | 97 | 92 | 98 | -13* | 102
O=C(NCc1n[nH]c(=S)n1-c1cccc(C(F)(F)F)c1)c1ccc(S(=O)(=O)N2CCCCC2)cc1 | 26*[may fluoresce violet] | 59 | u | u | 101 | 221*[may fluoresce violet]
CCN(CC)CCNC(=O)C1CCC(=O)N(c2ccc(OC)cc2)C1c1ccc(F)cc1 (configuration not stated) | 58 | 91 | u | 20 | 96 | 230*[may fluoresce violet]
Cc1cc(O)c(C(=O)/C=C/c2cccc([N+](=O)[O-])c2)c(=O)o1 | 92 | 128 | 103 | 111 | 101 | 89
SMILES | RPL19A-GFP yeast | LAP4-GFP MLPCN | CIT2-GFP yeast | AGP1-GFP MLPCN | DSG3 Ab inh | MEP2-GFP yeast
Cc1nc(N)sc1-c1csc(Nc2ccc(Cl)cn2)n1 | 91 | 164* | 93 | 96 | 100 | 95
Cc1ccccc1NC(=S)NCc1ccc2c(c1)cc(C)n2C | 103 | 117 | 98 | 94 | 66* | 96
CC(=O)Nc1ccc2sn(-c3ccccc3)c(=O)c2c1 | x | x | x | x | 49* | x
CC(=O)N1CCN(S(=O)(=O)c2cccc(C(=O)Nc3ccccc3N3CCCCC3)c2)CC1 | x | x | x | x | 100 | x
COc1ccc(-c2[nH]ncc2N=Nc2ccccc2)cc1 | 101 | 151* | 89 | 80 | 102 | 104
O=C(NCc1n[nH]c(=S)n1-c1cccc(C(F)(F)F)c1)c1ccc(S(=O)(=O)N2CCCC2)cc1 | 101 | 86 | 97 | 97 | 86 | 101
N=c1n(CCN2CCCCC2)c2ccccc2n1CC(=O)c1ccc(Cl)c(Cl)c1 | 92 | 168* | 87 | 90 | 98 | 128
CC(C)c1c(C(=O)N/N=C/c2ccccc2OCc2c(F)cccc2Cl)nnn1-c1nonc1N | 103 | 96 | 102 | 99 | 100 | 105
CC(C)NC(=O)NC(=O)COC(=O)c1ncc(Cl)c(Cl)c1Cl | 101 | 106 | 103 | 105 | 105 | 105
CC(C)n1cnc2c(N(C)c3ccccc3)nc(N(CCN(C)C)Cc3ccccc3)nc21 | 88 | 120 | 81 | 76 | 112 | 88
COc1ccc(-c2cn3c(C)c(C(=O)NC(C)C)sc3n2)cc1 | 109 | 103 | 100 | 108 | 47* | 99
CS(=O)(=O)N1CCc2cc(S(=O)(=O)NCCNS(=O)(=O)c3ccc4c(c3)CCN4S(C)(=O)=O)ccc21 | 97 | 104 | 103 | 100 | 77* | 105
Nc1c(C(=O)Nc2ccccc2)c2nc3ccccc3nc2n1CCCN1CCOCC1 | 42*[may fluoresce violet] | 78 | u | u | 98 | 117
Cc1cccc(NC(=O)CSCC(=O)Nc2ccc(S(=O)(=O)N3CCCCC3)cc2)c1 | x | x | x | x | 99 | x
Cc1ccc(NC(=O)NNC(=O)C2CC(c3cccs3)=NO2)cc1 (configuration not stated) | 95 | 103 | 150*[may fluoresce green] | 112 | 96 | 112
CN(Cc1cc2ccccc2[nH]c1=O)S(C)(=O)=O | 100 | 91 | 103 | 104 | 54* | 100
c1ccc2c(NCC3CCCO3)nc(N3CCOCC3)nc2c1 (configuration not stated) | 22*[may fluoresce violet] | 78 | u | u | 98 | 237*[may fluoresce violet]
COC(=O)Cn1c(=O)c2c(nc(Br)n2Cc2ccccc2Cl)n(C)c1=O | 36*[may fluoresce violet] | 93 | u | 19 | 102 | 265*[may fluoresce violet]
C/C(=N\NC(=S)NC1CCCCC1)c1ccc(O)cc1 | 98 | 111 | 105 | 111 | 119 | 103
CC(C)(CCO)Nc1ncnc2onc(-c3ccc(F)cc3)c12 | 100 | 107 | 108 | 107 | 94 | 102
CCOC(=O)C(Cc1ccccc1)NC(=O)CCc1c(C)nc2nc(C)nn2c1C (configuration not stated) | 94 | 95 | 100 | 95 | 86* | 92
